From PubChem BioAssay
HepG2 tox – counter-screen for TGF-b inhibitors: cytotoxicity in HepG2 cells; HepG2 CAGA-GFP viability, ATP luminescence, 18 h; Potency, µM (doses to about 46.1 µM), inactives show at the top dose activity change, negative = cytotoxicity, actives largely listed as cytotoxic; 410,000 compounds, 0.76% hits; AID 588856; also: potency is read from the fitted curve at half-maximal effect
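CellTiter-Glo luminescence gave cytotoxicity after 18 hours at 37 degrees C. The cells were HepG2 CAGA-GFP in 1% FBS DMEM, stimulated with 500 pg/mL TGF-beta after compound addition. %Activity was normalised to no-cell wells (complete cell-killing) and DMSO (no toxicity), and curves were fitted and classified.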
TGFb inhibitor – TGF-b pathway inhibition | HepG2 CAGA-GFP TGF-b/SMAD3 reporter, GFP fluorescence, 18 h; TGF-beta stimulated, 500 pg/mL final | Potency, µM (series often up to 46.1 µM), for the others: top-dose activity, negative = inhibition, actives largely listed as inhibitors | 410,000 compounds, 1.2% hits; also: potency is read from the fitted curve at half-maximal effect; % is scaled to controls: 0 for no effect and ±100 for the full control effect; nearly all actives have a fitted effect of over 65% in size
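TGF-beta reporter screen: HEPG2 CAGA-GFP, 1% FBS, 500 pg/mL TGF-beta final, 18 h; per-cell GFP summed per well; curves fitted and categorized by class.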
DT40 TDP1 no CPT – qHTS for Inhibitors of human tyrosyl-DNA phosphodiesterase 1 (TDP1): qHTS in cells in absence of CPT; DT40 Tdp1-/- hTDP1 cells, no CPT, ATP luminescence, 48 h; Potency, µM (highest dose often 46.2 µM), inactives show at the top dose activity change, negative = growth inhibition, usual class: inhibitors; 420,000 compounds, 15% hits; AID 686978, 2013; also: potency is read from the fitted curve at half-maximal effect; % is scaled to controls: 0 for no effect and ±100 for the full control effect; nearly all actives have a fitted effect of over 55% in size
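Chicken DT40 Tdp1-/- cells stably complemented with human TDP1 were seeded at 400 cells/well with DMSO in place of 20 nM camptothecin. After compound pinning, cells grew at least 48 hr at 37 °C; viability read by CellTiter-Glo luminescence.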
TDP1 inh – blocks human tyrosyl-DNA phosphodiesterase 1 | Potency, µM (series often up to 130 µM), for the others: top-dose activity change, negative = inhibition, usual class: inhibitors | recombinant TDP1, AlphaScreen DNA substrate cleavage | Q9NUW8 | 350,000 compounds, 0.28% hits; also: potency is read from the fitted curve at half-maximal effect; % is scaled to controls: 0 for no effect and ±100 for the full control effect; nearly all actives have a fitted effect of over 40% in size
Target sequence (Q9NUW8 whole entry, looked up): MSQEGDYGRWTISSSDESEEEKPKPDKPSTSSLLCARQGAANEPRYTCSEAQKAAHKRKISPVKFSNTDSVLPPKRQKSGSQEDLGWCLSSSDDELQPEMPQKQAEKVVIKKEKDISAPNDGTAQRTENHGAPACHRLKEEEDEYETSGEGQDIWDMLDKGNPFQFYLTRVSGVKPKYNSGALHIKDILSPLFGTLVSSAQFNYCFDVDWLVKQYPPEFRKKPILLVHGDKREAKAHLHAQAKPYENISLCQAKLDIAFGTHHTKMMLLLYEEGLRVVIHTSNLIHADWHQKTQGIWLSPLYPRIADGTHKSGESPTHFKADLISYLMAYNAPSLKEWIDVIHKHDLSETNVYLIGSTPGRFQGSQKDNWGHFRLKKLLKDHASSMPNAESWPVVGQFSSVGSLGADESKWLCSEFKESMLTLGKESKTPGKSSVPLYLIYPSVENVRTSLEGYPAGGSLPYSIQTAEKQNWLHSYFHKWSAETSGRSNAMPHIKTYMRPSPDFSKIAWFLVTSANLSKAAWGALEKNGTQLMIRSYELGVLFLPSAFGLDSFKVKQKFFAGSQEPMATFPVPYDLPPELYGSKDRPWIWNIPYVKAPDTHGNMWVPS
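AlphaScreen read-out: signal falls as enzyme removes the 3' tyrosine-FITC from a 5'-biotinylated DNA oligo (15 nM, 5 min, RT). Enzyme was E. coli-made recombinant Tdp1 at 1 nM, exposed to compound for 15 min beforehand; beads 10 ug/ml, 10 min.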
DT40 TDP1 CPT – growth inhibition of DT40 Tdp1-/-;hTDP1 cells with camptothecin (screen for TDP1 inhibitors); chicken DT40 Tdp1-/-;hTDP1 cells + 20 nM CPT, ATP luminescence, 48 h; Potency, µM (series often up to 46.2 µM), without a hit: at the top dose activity change, negative = growth inhibition, hits mostly inhibitors; 420,000 compounds, 12% hits; also: potency is read from the fitted curve at half-maximal effect; % is scaled to controls: 0 for no effect and ±100 for the full control effect; nearly all actives have a fitted effect of over 55% in size
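Chicken DT40 Tdp1-/- cells complemented with human TDP1, 400 cells/well, exposed to compounds plus 20 nM camptothecin for at least 48 h at 37 C; viability read as ATP content by CellTiter-Glo luminescence.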
IL-1B inflam inh – inhibitors of inflammasome signaling (IL-1 beta secretion); 360,000 compounds, 4.7% hits; activity change, % at 57.5 µM; THP-1 LPS/ATP IL-1B secretion, AlphaLISA, 16 h; active compounds read low; in the data active = activity change below about -50%; inconclusive = mostly about -30% to -49%; also: % is scaled to controls: 0 for no effect and ±100 for the full control effect
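Secreted IL-1B measured by AlphaLISA bead assay after 16 h compound exposure of THP-1 cells; compounds (final up to 57.5 uM) added 1 h before LPS (250 ng/mL) and ATP (1.25 mM) stimulation; lower signal means less secretion.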
Starred values were filed as active, the others as inactive; u = inconclusive; x = no result shown; [ ] = remark or other dose. An excerpt weighted towards active compounds, which were near 18% of everything screened. Unless noted, calls follow the shape of the dose curve; as a rule, active = well fitted curve in the direction sought with a large enough effect; inconclusive = small, poorly fitted or top-dose-only effect, or another doubt; inactive = no such curve, though single readings can be large; an effect the other way counts as inactive or inconclusive.

SMILES	HepG2 tox	TGFb inhibitor	DT40 TDP1 no CPT	TDP1 inh	DT40 TDP1 CPT	IL-1B inflam inh
O=C(Nc1ccccc1-c1ccccc1)C12CC3CC(CC(C3)C1)C2	-35%	u	15µM*	1%	u	-11
Nn1cc(-c2ccccc2)nc1SCC(=O)NCCN1C(=O)CSC1=O	-5%	4%	-3%	2%	-5%	18
CCOc1ccc(-n2cc(C(=O)NC(C)C)c3cc(OC)c(OC)cc3c2=O)cc1	-6%	-4%	26µM*	1%	u	5
COc1ccccc1C1=CC(=O)C[C@H](c2ccc3c(c2)OCO3)C1	1%	-20%	18µM*	-10%	16µM*	-5
Cc1noc(C)c1S(=O)(=O)NC(=O)C1(C)CCN1C(=O)CC(c1ccccc1)c1ccccc1 (centres undefined)	0%	-12%	21µM*	x	9.2µM*	0
O=C(c1cc(-c2ccccc2)nn1-c1ccccc1)N1CCN(S(=O)(=O)c2c(F)cccc2F)CC1	8%	20%	u	2%	13µM*	-9
O=C(NC(c1ccccc1)c1cnccn1)C1CCN(CCCOc2ccccc2)CC1 (centres undefined)	-16%	9%	-26%	x	-1%	-10
NC(=O)CCn1c2ccccc2c2ccccc21	2%	8%	-2%	-3%	4%	1
CC(=C/c1ccccc1)/C=N/NC(=O)c1nnn(-c2nonc2N)c1CN1CCC(C)CC1	-29%	-11%	18µM*	3%	u	-11
CC(C)C(=O)N1CCN(c2ccc([N+](=O)[O-])cc2Cl)CC1	-4%	5%	u	0%	u	-5
COC(=O)c1ccc(OC(=O)c2ccc(OCc3c(C)noc3C)c(OC)c2)cc1	x	x	x	0%	x	x
CCOC(=O)[C@@H]1[C@H]2COc3ccc(Br)cc3[C@@H]2N2C(=O)N(c3cccc(F)c3)C(=O)[C@@]12C	-4%	2%	18µM*	x	26µM*	10
O=C(CSc1nnc(COc2ccc(Br)cc2)o1)N1CCOCC1	-10%	-2%	18µM*	-3%	-33%	42
CC1CCCN(C(=O)C2CCN(c3ncnc4c3nc3n4CCCCC3)CC2)C1 (centres undefined)	-31%	-29%	23µM*	1%	u	-3
CCc1ccc(-c2cc(C)no2)cc1S(=O)(=O)N1CCN(c2ccccn2)CC1	-18%	u	u	3%	u	0
CC(=O)Nc1c(C)nn(-c2ccc([N+](=O)[O-])cc2)c1C	3%	6%	15%	8%	-4%	6
C[C@H](CO)N1C[C@H](C)[C@@H](CN(C)Cc2ccncc2)Oc2c(NC(=O)C3CCCCC3)cccc2C1=O	-40%	-17%	u	3%	u	-3
O=C(CCSCc1cnn(-c2ccccc2)c1-n1cccc1)NCc1ccc(Cl)cc1	-27%	16µM*	u	9%	u	x
CCOC(=O)c1cnc(Nc2nc3ccccc3o2)nc1CSc1ncccn1	-13%	2%	u	x	-28%	-7
CCc1ccc(OCC(=O)N(Cc2cccs2)c2ccc(Cl)cc2)cc1	-33%	16µM*	u	x	u	x
CC(=O)c1ccc(OC(=O)CCc2ccccc2)cc1	-7%	2%	8%	x	2%	17
Cc1ccc(NC(=O)c2cc(C)nn2-c2ccccc2)cc1	1%	-1%	u	1%	u	-8
COc1cccc(OCCn2c(-c3ccc(Cl)cc3)nc3ccccc3c2=O)c1	7%	11%	-2%	x	-9%	x
Nc1ccc(Cn2ccc3c4c(N)nc(N)nc4ccc32)cc1	-99%	u	0.13µM*	x	u	-99*
COc1ccccc1C1CN(Cc2cnn(C)c2)Cc2ccccc2O1 (centres undefined)	x	x	-23%	x	16%[9.04 µM]	x
SMILES	HepG2 tox	TGFb inhibitor	DT40 TDP1 no CPT	TDP1 inh	DT40 TDP1 CPT	IL-1B inflam inh
CC1(C(=O)NS(=O)(=O)c2ccccc2Cl)CCN1C(=O)CC(c1ccccc1)c1ccccc1 (centres undefined)	2%	-8%	7.3µM*	x	4.1µM*	28
COc1ccc(C(=O)c2ccccc2)c2c(O)ccc(C(=O)c3ccccc3)c12	4%	u	16µM*	5%	u	0
COc1ccc(OCC(=O)N/N=C/c2ccc(OC)c(OC)c2C(=O)O)cc1	0%	u	-2%	3%	-14%	-4
Cc1cccc2nc(CNC(=O)CN3Cc4ccccc4OC(c4ccccc4F)C3)cn12 (centres undefined)	x	x	-26%	x	7%[9.04 µM]	x
CCOC(=O)Cn1c(S(=O)(=O)Cc2cccc(F)c2)nc(-c2ccccc2)c1-c1ccccc1	-13%	29%	10µM*	-1%	8.2µM*	-20
COc1cc2ncnc(N[C@H](C)c3ccccc3)c2cc1OC	-34%	-2%	23µM*	x	18µM*	40
Cc1ccc(Cn2c3ccccc3c3cnn(CC(=O)N4CCCCCC4)c(=O)c32)cc1	-9%	x	u	2%	u	x
O=c1[nH]cnc2c1[nH]c(=S)n2C1O[C@@H](CO)[C@H](O)[C@@H]1O (some centres undefined)	13%	-1%	-5%	3%	-7%	x
COc1ccc(-c2noc(N3CCN(c4cccc(Cl)c4)CC3)n2)cc1OC	-10%	-17%	8.2µM*	-11%	u	x
O=C(NN=C1CCCCC1)c1ccccc1-n1cccc1	-1%	18%	5%	3%	-4%	27
CC(C)C[C@H](NC(=O)c1nc[nH]c1C(=O)NCC(=O)OC(C)(C)C)C(=O)OCc1ccccc1	-49%	11µM*	u	7%	u	32
Cn1c2ccccc2c(=O)c2cc(C#CC3=CCCCC3)ccc21	-27%	u	18µM*	-5%	7.3µM*	0
COc1ccc(NC(=O)c2cc(-c3ccc(F)cc3OC(C)C)n[nH]2)c(OC)c1	-5%	16%	u	x	u	-27
O=C(NCC(=O)N1CCN(Cc2ccccc2)CC1)c1ccc(Br)o1	1%	0%	1%	5%[56.1 µM]	-9%	18
C=CCc1cc(F)c(S(=O)(=O)N2CCN(S(=O)(=O)c3ccc4c(c3)OCCO4)CC2)cc1F	x	x	x	-1%	x	x
